Experimental findings from PubChem BioAssay (Tox21) are described below.

Each structure is given as a SMILES string. Unmarked numbers belong to inactive results. Entries that show only a call come without a potency. Activity calls are given as the source filed them. Calls follow the shape of the dose curve; as a rule, active = well fitted curve in the direction sought with a large enough effect in the repeat runs; inconclusive = weak or mixed curves; inactive = flat fitted curve, though single readings scatter.

A short description of this experiment: qHTS assay to test for compound auto fluorescence at 590 nm (red) in HEK293 cells (AID 720679). As to conditions: red autofluorescence 540/590 nm; series mostly up to 91.3 µM. Put shortly:
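HEK293 cells (2,000/well, 10% dialyzed FBS) attached 4-5 hr, then dosed with compound or DMSO and incubated overnight at 37C, 5% CO2. Red fluorescence read at 540/590 nm, Rose Bengal sodium as reference fluorophore.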
A general note: Quantitative high-throughput screening tests each substance at several concentrations.
As to `C[C@@H](NCCCc1cccc(C(F)(F)F)c1)c1cccc2ccccc12`, the Potency result is “inactive”.
On to `CSc1ccc(/C=C2/C(C)=C(CC(=O)O)c3cc(F)ccc32)cc1`, for which the Potency result was “inactive”.
Take `CN(C)C(=O)C1(N2CCCCC2)CCN(CC[C@@]2(c3ccc(Cl)c(Cl)c3)CN(C(=O)c3ccccc3)CCO2)CC1`: the Potency entry was “inactive”.
Turning to `Nc1ccc(N)c2ccccc12`, the Potency result is “inactive”.
On to `CCOC(=O)O[C@]1(C(=O)OCCl)CC[C@H]2[C@@H]3CCC4=CC(=O)C=C[C@]4(C)[C@H]3[C@@H](O)C[C@@]21C`, for which the Potency entry was “inactive”.
Same read-out and setting: the result for `CCCCCCCC/C=C\CCCCCCCCOCCO` reads “inactive”; that for `CCCCCCCCCOC(=O)c1ccc(O)cc1`, “inactive”.
For `CCCCCCOC(=O)c1ccc(O)cc1`, the Potency result is “inactive”.
As to `NC(=NCCCCCCN=C(N)/N=C(\N)Nc1ccc(Cl)cc1)/N=C(\N)Nc1ccc(Cl)cc1`, the Potency entry is “inactive”.
As for `CC(C)C(C)(C)C(C)(C)C(C)(C)S`, the Potency result was “inactive”.
Take `Oc1ccc(C2(c3ccc(O)cc3)CC3CC2C2CCCC32)cc1` (centres undefined): the Potency entry was “inactive”.
As to `Cc1onc(-c2c(Cl)cccc2Cl)c1C(=O)N[C@@H]1C(=O)N2[C@@H]1SC(C)(C)[C@@H]2C(=O)O`, the Potency result was “inactive”.
On the same count and under the same terms, the result for `NNc1nc(-c2ccc(N)cc2)cs1` reads “inactive”.
On the same count and under the same terms, as for `CC/C(=C(\c1ccc(O)cc1)c1ccc(OCCN(C)C)cc1)c1ccccc1`, the entry is “inactive”; as for `CCOc1nc2cccc(C(=O)OC(C)OC(=O)OC3CCCCC3)c2n1Cc1ccc(-c2ccccc2-c2nn[nH]n2)cc1` (centres undefined), “inactive”.
Consider `CCC(C)Nc1ccc(NC(C)CC)cc1` (centres undefined), for which the Potency result was “inactive”.
Same read-out and setting: the result for `CC1(C)CCC(C)(C)c2cc(C(=O)Nc3ccc(C(=O)O)cc3)ccc21` reads “inactive”.
For the molecule `CCCCCCC[N+](CC)(CC)CCCCc1ccc(Cl)cc1`, the fluorescence, % of fluorescent control is -0.312% [at 18.6 µM].
For `Fc1ccc([C@@H]2CCNC[C@H]2COc2ccc3c(c2)OCO3)cc1`, the Potency result is “inactive”.
Regarding `CCCCC(CC)CN=C(N)NC(N)=NCCCCCCN=C(N)NC(N)=NCC(CC)CCCC` (centres undefined), the Potency entry was “inactive”.
Consider `Cc1cc(CCN2CCN(c3nsc4ccccc34)CC2)cc2c1NC(=O)CC2(C)C`, for which the Potency result was “inactive”.
Still for that read-out and setting: the result for `CCCCCCCCCCCCc1ccc(O)cc1` reads “inactive”.
On to `O=C(Nc1cccc([N+](=O)[O-])c1)c1cc2ccccc2cc1O`, for which the Potency entry is “inactive”.
Still for that read-out and setting: as for `Fc1ccc(C(c2ccc(F)cc2)N2CCN(C/C=C/c3ccccc3)CC2)cc1`, the entry is “inactive”; as for `CCCC(c1cc(C(C)(C)C)c(O)cc1C)c1cc(C(C)(C)C)c(O)cc1C`, “inactive”; as for `Clc1ccccc1C(c1ccccc1)(c1ccccc1)n1ccnc1`, “inactive”.
Same read-out and setting: the result for `O=C(Oc1cccc2cccnc12)c1ccccc1` reads “inactive”.
In the case of `O=C1CCCCCN1SSN1CCCCCC1=O`, the Potency result is “inactive”.
Turning to `Cc1ccc(O)c(C(C)(C)C)c1`, the Potency entry was “inactive”.
Turning to `CCCCCCCCNC(C)C(O)c1ccc(SC(C)C)cc1` (centres undefined), the Potency result is “inactive”.
Still for that read-out and setting: the result for `CCCCCCCC/C=C/CCCCCCCC1=NCCN1CCO` reads “inactive”; that for `Oc1ccc2cc(SSc3ccc4cc(O)ccc4c3)ccc2c1`, “inactive”; that for `Cc1c(C)c2c(c(C)c1OC(=O)CCC(=O)O)CC[C@@](C)(CCC[C@H](C)CCC[C@H](C)CCCC(C)C)O2`, “inactive”.
The same measure, in the same setting: as for `O=C1c2c(O)ccc(Nc3ccc(CCO)cc3)c2C(=O)c2c([N+](=O)[O-])ccc(O)c21`, the entry is “inactive”.
The same measure, in the same setting: the result for `c1cc(C(c2ccc(OCC3CO3)cc2)c2ccc(OCC3CO3)cc2)ccc1OCC1CO1` (centres undefined) reads “inactive”; that for `O=C(c1ccc(F)cc1)C1CCN(CCn2c(=O)[nH]c3ccccc3c2=O)CC1`, “inactive”.
Take `Cc1cccc(CN2CCN(C(c3ccccc3)c3ccc(Cl)cc3)CC2)c1` (centres undefined): the fluorescence, % of fluorescent control was 0.431% [at 18.6 µM].
Consider `CCCN(CCC)c1c([N+](=O)[O-])cc(C(F)(F)F)c(N)c1[N+](=O)[O-]`, for which the Potency entry is “inactive”.
For `OCCN1CCN(CC/C=C2/c3ccccc3Sc3ccc(C(F)(F)F)cc32)CC1`, the Potency entry was “inactive”.
